# Out of some 410,000 compounds screened, about 7,200 (1.8%) were called active. Where a call stands in place of a potency, no number is given. Another 7% or so got no clear call; they are omitted. For the sample, actives were picked, then their nearest neighbours and some compounds at random. A number with no mark means an inactive call. The call rests on the fitted dose curve; in most records, active means well fitted activation curve with a large enough effect; inconclusive means small, poorly fitted or top-dose-only effect, or another doubt; inactive means no such curve, though single readings can be large or run the other way.
# Assay: qHTS of TDP-43 Inhibitors; further: nearly all actives have a fitted effect of over 50% in size
# Settings: TDP-43 expressing yeast growth rescue, BacTiter-Glo, 24 h; series mostly up to 46.1 µM
# From the text: The goal of this project is to identify new chemical probes capable of reversing the toxicity associated with TDP-43 which is associated with frontotemporal lobar degeneration and amyotrophic lateral sclerosis. These compounds will provide a complementary approach to deciphering the tangled mechanisms of toxicity and protection that we have uncovered through genome-wide genetic screens and are beginning to uncover in a large-scale proteomics analysis with mass spectroscopy.
# To this end, a miniaturized assay was developed to be screened against the Molecular Libraries Small Molecule Repository (MLSMR) to discover TDP-43 inhibitors. Please note that in the set-up this yeast-based assay compounds that inhibit as TDP-43, have a read-out as activators.
# NIH Chemical Genomics Center [NCGC]
# NIH Molecular Libraries Probe Centers Network [MLPCN]
# Assay Submitter (PI): Susan Lindquist, Whitehead Institute/MIT
# Dispense 2.5 microL yeast galactose medium per 1536-well plate, pin compound, dispense 2.5 microL TDP-43 expressing yeast in galactose medium at OD600=0.02 (pregrown in raffinose medium to mid-log phase) per well, incubate for 24 hr at 30 deg C, and cell growth will be measured using 5 microL of Bactiter/Glo reagent to entire plate and read using Luminescence Protocol in ViewLux.
# Potency means the concentration at half of the fitted maximal effect.
Structure (SMILES),Potency,growth rescue (activation)
COC(=O)[C@]1(S(=O)(=O)c2ccccc2)C[C@@H]2ON=C(c3ccc(OC)cc3)[C@@H]2C1,17.8 µM (active),–
Cc1ccc(N(CC(=O)NCC(C)c2ccccc2)S(=O)(=O)N(C)C)cc1 (stereo not given),inactive,–
O=S(=O)(c1ccc(Br)cc1)c1nnn2c1nc(NC1CCCCCC1)c1sccc12,inactive,–
CCC(=O)N1N=C(c2ccc(OC)cc2)CC1c1cn(-c2ccccc2)nc1-c1cccs1 (stereo not given),inactive,–
CSCc1cc(N2CCOCC2)nc(SCc2ccc(Cl)cc2Cl)n1,22.4 µM (active),–
CCOc1ccc(-n2nc3ccc(NC(=O)c4ccc(OC)c(Cl)c4)cc3n2)cc1,inactive,–
CCN1CCN(C(=O)CN(C)S(=O)(=O)c2ccc3ccccc3c2)CC1,inactive,–
O=C(CSc1nccn1-c1cccc(F)c1)NC1CCCC1,inactive,–
O=S(=O)(Nc1ccc(OC(F)(F)F)cc1)c1cccc2nonc12,11.2 µM (active),–
COc1ccc(C2CC(=O)Nc3c2c(=O)nc2c(C)cccn32)cc1OC (stereo not given),–,25.6% [at 9.22 µM]
CCOC(=O)C1CCCN(C(=O)c2ccc(-n3ccc4ccccc43)s2)C1 (stereo not given),inactive,–
CCn1nnnc1SCC(=O)c1ccc(C)cc1C,inactive,–
Cc1cccc(Oc2c([N+](=O)[O-])c(=O)n(C)c3ccccc23)c1,11.2 µM (active),–
COc1ccc(CCn2cc3c(c2-c2ccc(Br)cc2)c(=O)n(C)c(=O)n3C)cc1OC,inactive,–
Cn1c(=O)c(C(=O)Nc2ncccn2)c(O)c2ccccc21,inactive,–
CCOC(=O)c1scc(-c2ccc(C)cc2)c1S(=O)(=O)Nc1cc(C)ccc1C,inactive,–
COc1cc(CNCCSc2nnnn2C)ccc1OCc1c(F)cccc1Cl,inactive,–
COc1ccc(-c2nc3ccccc3o2)cc1NC(=O)c1cc([N+](=O)[O-])ccc1N1CCOCC1,inactive,–
COc1cccc(CNC(=O)c2ccc3c(Cl)c4c(nc3c2)CCCC4)c1,15.8 µM (active),–
COc1ccc(-c2onc(C)c2C)cc1S(=O)(=O)NCc1cccs1,inactive,–
COc1ccccc1NC(=O)c1cc(C2CC2)nc2c1c(C)nn2-c1ccc(C)cc1,–,0% [at 9.22 µM]
Cc1ccc(-n2c3nc(=O)[nH]c(=O)c-3cc3c(Cl)cccc32)cc1,inactive,–
O=C(c1cc(COc2cccc(C(F)(F)F)c2)on1)N1CCSCC1,22.4 µM (active),–
COc1cc(OC)c(NC(=O)c2nc(-c3ccncc3)no2)cc1Cl,inactive,–
O=C(CCNC(=O)c1ccc(Cl)cc1)NC1CCCc2ccccc21 (stereo not given),inactive,–

Structure (SMILES),Potency,growth rescue (activation)
Cc1ccc(-n2c(Cc3cccs3)nnc2SCC(=O)OC(C)C)cc1,inactive,–
CCCn1c(=O)c(-c2ccccc2)c(O)c2ccccc21,22.4 µM (active),–
CCCCn1c(=S)[nH]c2ccccc2c1=O,14.1 µM (active),–
CCC(C)NC(=O)CN(C1CCCCC1)S(C)(=O)=O (stereo not given),inactive,–
Cc1ccccc1-c1csc(C(O)c2cccc(Cl)c2)n1 (stereo not given),inactive,–
COc1cc(OC)c(OC)cc1/C=C/c1nc2cc3ccccc3cc2c(=O)n1-c1ccc(F)c(Cl)c1,inactive,–
Cc1cccc(N2CCN(C(=O)c3ccc4c(c3)CCN4S(=O)(=O)c3ccccc3)CC2)c1C,inactive,–
CC(=O)Nc1cnc(-c2ccc(O)cc2C)cn1,inactive,–
Cc1ccc(-c2nn3c(=O)cc(CN4CCN(C(=O)Nc5cccc(C(F)(F)F)c5)CC4)nc3s2)cc1,inactive,–
COc1ccc(OC)c(CNC(=O)c2c3c(nc4ccccc24)C(=O)N(C2CCCCC2)C3)c1,inactive,–
Cc1nc2ccc(NC(=O)N3CCC(c4ccccc4)C3)cc2nc1C (stereo not given),inactive,–
CC(=O)Nc1ccc2nc(SCCOc3cc(C)cc(C)c3)sc2c1,inactive,–
CCCn1c2ccccc2c2cnn(CC(=O)N3CCCC(C(=O)OCC)C3)c(=O)c21 (stereo not given),inactive,–
O=C1C2C3C=CC(C3)C2C(=O)N1c1ncc([N+](=O)[O-])s1 (stereo not given),14.1 µM (active),–
CCOc1ccc(-c2nonc2NC(=O)c2oc3ccc(CC)cc3c2C)cc1,inactive,–
CC1Cc2ccccc2N1C(=O)CSc1nnc(C2CC2)n1C (stereo not given),–,1.9% [at 9.22 µM]
COc1cc2[nH]c(=O)n(Cc3ccc(C(=O)NCc4ccc(C)cc4)cc3)c(=O)c2cc1OC,inactive,–
COc1ccc(-n2nnnc2CNC(=O)c2ccc3ccccc3c2)cc1,20 µM (active),–
COc1ccc(C2Sc3ccccc3NC3=C2C(=O)c2ccccc23)c(OC)c1OC (stereo not given),inactive,–
CCC(c1nnnn1-c1ccc2c(c1)OCCO2)N1CCN(c2ccc(C(F)(F)F)cn2)CC1 (stereo not given),22.4 µM (active),–
NNC(=O)CSc1nnc(-c2ccccc2)n1-c1ccccc1,inactive,–
O=C(O)/C=C/c1ccc2c(c1)OCCO2,15.8 µM (active),–
CCOC(=O)c1sc(NC(=O)/C=C/c2ccc(C(C)C)cc2)c(C(=O)OCC)c1C,inactive,–
Cc1ccc(-c2noc(-c3nnn(-c4cccc(C(F)(F)F)c4)c3N)n2)cc1,inactive,–
Cc1cccc(C(=O)N2c3nc(-c4ccco4)nn3C3(CCCCC3)[C@@H]3CCCC[C@@H]32)c1,inactive,–

Structure (SMILES),Potency,growth rescue (activation)
O=S(=O)(NCCc1ccccc1)c1ccccc1,inactive,–
Cc1ccc(NC(=O)CSc2nc3c(c(=O)[nH]2)CN(Cc2ccc4c(c2)OCO4)CC3)cc1C,inactive,–
CCc1cccc(C)c1Nc1c(-c2ccc(N(C)C)cc2)nc2ncccn12,inactive,–
O=C(NCC(c1ccco1)S(=O)(=O)c1cccs1)c1ccc(F)cc1 (stereo not given),inactive,–
COc1ccc(NS(=O)(=O)c2cc3c4c(c2)CC(=O)N4CCC3)cc1Cl,inactive,–
Cc1cccc(C(=O)Nc2ccc(-c3nc4ccccc4s3)c(C)c2)c1,inactive,–
CCOc1ccc(CNC(=O)c2cc(=O)[nH]c3ccc(S(=O)(=O)N4CCCCC4)cc23)cc1,inactive,–
COc1ccc(-c2cc3c(c4c2ccn4C)C2CCC3C2)cn1 (stereo not given),20 µM (active),–
Cc1ccc(NC(=O)C(=O)NCC(c2cccnc2)N2CCOCC2)cc1 (stereo not given),inactive,–
CCc1ccc(NC(=O)c2sc3nc4c(cc3c2N)CN(CC)CC4)cc1,inactive,–
CCN(CC)c1ccc(NS(=O)(=O)c2cc(-c3cc(C)no3)ccc2C)c(C)c1,inactive,–
O=C(c1ccc(Cl)cc1)n1nc(-c2cccnc2)nc1NCc1ccc(F)cc1,inactive,–
CC(NC(=S)Nc1ccccc1)C1COc2ccccc2O1 (stereo not given),12.6 µM (active),–
CCSc1nnc2c(n1)OC(c1ccc(OCC(=O)O)cc1)Nc1ccccc1-2 (stereo not given),–,-36.7% [at 9.22 µM]
COc1cc(OC)cc(C(=O)Nc2cc3nn(-c4ccccc4)nc3cc2Cl)c1,inactive,–
COC(=O)c1cc2occc2n1Cc1nc(-c2ccc(C)cc2)oc1C,inactive,–
COc1cc(NC(=O)CSc2nc3nc(C)c(Cc4ccc(C)cc4)c(C)n3n2)cc(OC)c1OC,inactive,–
CCN(C(=O)C1CCCN(c2nc(-c3ccc(OC)cc3)no2)C1)c1ccc(OC)cc1 (stereo not given),22.4 µM (active),–
Cc1nc(SCC(=O)Nc2ccc(C(=O)O)cc2)n[nH]1,inactive,–
O=[N+]([O-])c1cc(C(F)(F)F)ccc1NN=C1CCCC1,inactive,–
CCOc1cc(CNC(=O)c2sc3ncnc(N(C)C4CCCCC4)c3c2C)ccc1OC,inactive,–
COc1cccc(CNc2nccn(-c3ccc(OC)c(OC)c3)c2=O)c1,inactive,–
Cc1cc2c(cc1C)C(c1cccc(OC(C)C)c1)CC(=O)N2 (stereo not given),inactive,–
COC(=O)N/N=C/c1ccc(-c2ccc(Cl)c(Cl)c2)o1,12.6 µM (active),–
CC(C)c1ccc(NC(=O)Cn2nnc(C(=O)NCCc3ccccc3)c2N)cc1,inactive,–

Structure (SMILES),Potency,growth rescue (activation)
Cc1cc(C)cc(-n2c(SCC(=O)NCC3CCCO3)nc3c([nH]c4ccccc43)c2=O)c1 (stereo not given),inactive,–
Cc1c(Cl)cccc1NC(=O)C1CCCN(c2ncnc3onc(C)c23)C1 (stereo not given),inactive,–
CC(NC(=O)COc1ccccc1)C(=O)NC1=NCCS1 (stereo not given),inactive,–
Cc1ccc(C(=O)Nc2ccc(C(=O)O)cc2)cc1S(=O)(=O)Nc1ccccc1,inactive,–
CCC(=O)c1cc(F)ccc1OCC(=O)Nc1ccc2c(c1)OCCO2,inactive,–
CN1CCN(C2(CNC(=O)COc3ccc(C(C)(C)C)cc3)CCCCC2)CC1,inactive,–
O=C(c1ccc(N2CCOCC2)c([N+](=O)[O-])c1)N1CCN(S(=O)(=O)c2cccs2)CC1,inactive,–
CCCc1c(-c2ccccc2F)ncn1Cc1ccccc1OC,inactive,–
Cc1cc(-c2ccc(C)c(S(=O)(=O)N3c4ccccc4CC3C)c2)on1 (stereo not given),inactive,–
CCN(Cc1ccccc1)S(=O)(=O)c1ccc2c(c1)CCCN2C(C)=O,inactive,–
O=C1CC(c2ccc(F)cc2F)c2cc3c(cc2N1)OCO3 (stereo not given),inactive,–
CC(CNC(=O)c1nnc(Cc2cccc(F)c2)o1)c1ccccc1 (stereo not given),15.8 µM (active),–
CCOC(=O)c1c(C)[nH]c(C)c1S(=O)(=O)NCC(=O)NCc1cccc(C)c1,inactive,–
Nc1ccc2c(c1)C(O)c1ccc(Cl)cc1-2 (stereo not given),20 µM (active),–
COc1cc(NC(=O)c2nn(-c3ccc(C)cc3)c(=O)c3c2c2ccccc2n3C)cc(OC)c1OC,inactive,–
Fc1ccc(-c2nc(Nc3cccc(Cl)c3)nc3c2COc2ccccc2-3)cc1,inactive,–
CCn1nnc2cc(C(=O)Nc3ccc(C(=O)OC(C)C)cc3)ccc21,11.2 µM (active),–
CCOC(=O)c1ccc[n+](CC(=O)Nc2ccccc2OC(F)F)c1,–,1.27% [at 0.397 µM]
COc1ccc(N)c(C)c1,inactive,–
FC(F)Oc1ccccc1NC(=S)Nc1cccc(Cl)c1Cl,17.8 µM (active),–
CC1=Nc2cc(C(=O)NCc3ccc(C)cc3)ccc2Sc2ccc(Cl)cc21,inactive,–
COc1ccc(CCN2C(=O)N(c3cccc(OC)c3)C(=O)C2CC(=O)Nc2ccccc2)cc1 (stereo not given),inactive,–
Cc1ccc(NC(=O)c2sc3nc(N)c(C#N)cc3c2N)cc1,inactive,–
CCOc1ccc(/C=C/C(=O)N(CC)CC(=O)NCc2cccs2)cc1OC,inactive,–
CCCNC(=O)C1(C)CCN1C(=O)C1(c2ccccc2)CC1 (stereo not given),inactive,–

# From PubChem BioAssay AID652104 (National Center for Advancing Translational Sciences (NCATS), 2013)
